Screens (PubChem BioAssay)
TbPYK inhibitor: inhibitors of Trypanosoma brucei pyruvate kinase. Potency, µM (series often up to 76.8 µM), for inactives: at the top dose activity, negative = inhibition, hits mostly inhibitors. AID 624173. TbPYK enzyme, Kinase-Glo Plus ATP luminescence, 45 min. actives 0.12% (n = 410,000); note: nearly all actives have a fitted effect of over 50% in size
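In this concentration-response screen, enzyme-free wells defined baseline while DMSO plates tracked drift. Each reaction combined TbPYK, substrate, compound and 130 uM ADP for 45 min at room temperature. Kinase-Glo Plus luminescence gave the signal.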
Sm TGR inh: blocks Schistosoma mansoni thioredoxin glutathione reductase. Potency, µM (titrated, usually from 114 µM), for the others: top-dose activity change, negative = inhibition, usual class: inhibitors. actives 3% (n = 360,000). purified TGR, DTNB reduction, TNB absorbance 405 nm. Q962Y6; note: nearly all actives have a fitted effect of over 60% in size
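First, TGR (20 nM dispensed) and NADPH were mixed with compound. Second, a 15 min room-temperature incubation followed. Third, further NADPH and then DTNB were added to start the reaction. Finally, TNB absorbance was monitored kinetically.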
RE007 growth inh: less growth of the S. pombe RE007 Vpr strain; S. pombe RE007 Vpr strain, BacTiter-Glo ATP luminescence, 24 h; Potency, µM (top dose mostly 92.2 µM), for inactives: at the top dose activity change, negative = less growth, actives largely listed as inhibitors; actives 0.21% (n = 360,000); active = well fitted falling curve with a large enough effect; inconclusive = small, poorly fitted or top-dose-only effect; inactive = no such curve, though single readings can be large or run the other way; note: nearly all actives have a fitted effect of over 50% in size
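Fission yeast RE007 carrying one integrated HIV-1 vpr copy, seeded at OD 0.01 in PMG+AL medium with 23 nL pinned compound. Grown 24 h at 30 degrees; viability read by BacTiter-Glo luminescence after 5 min.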
LmPK inh: inhibitors of Leishmania mexicana pyruvate kinase | purified LmPK, Kinase-Glo ATP luminescence, 1 h | Q27686 | actives 0.37% (n = 290,000) | Potency, µM (titrated, usually from 57.5 µM), inactives show top-dose activity change, negative = inhibition, usual class: inhibitors
Target sequence (Q27686 whole entry, looked up): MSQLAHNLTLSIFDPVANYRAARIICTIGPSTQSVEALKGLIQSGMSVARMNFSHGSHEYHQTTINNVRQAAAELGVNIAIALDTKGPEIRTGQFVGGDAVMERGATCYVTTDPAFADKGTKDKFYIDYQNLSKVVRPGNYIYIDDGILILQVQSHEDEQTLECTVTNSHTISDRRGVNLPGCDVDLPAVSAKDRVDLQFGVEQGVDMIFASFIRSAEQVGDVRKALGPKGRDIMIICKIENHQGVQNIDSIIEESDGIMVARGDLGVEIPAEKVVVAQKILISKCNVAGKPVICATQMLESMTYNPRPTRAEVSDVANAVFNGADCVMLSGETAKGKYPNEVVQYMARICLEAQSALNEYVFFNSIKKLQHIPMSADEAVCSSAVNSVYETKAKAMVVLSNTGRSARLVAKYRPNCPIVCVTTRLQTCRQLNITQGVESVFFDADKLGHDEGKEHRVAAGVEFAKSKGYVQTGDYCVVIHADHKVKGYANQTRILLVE
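Screened at intermediate enzyme activity to detect both inhibitors and activators: LmPK at 0.1 nM, with a 0.5 nM enzyme column as activation reference. PEP 0.5 mM, ADP 0.1 mM; ATP detected by luminescence after 1 h.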
Numbers without * were called inactive; ? = inconclusive; . = no result shown; [ ] = dose if it differs, or a comment. This is a sample that favours compounds with a hit; in the whole collection about 3% have one here. Unless noted, calls come from the whole dose curve; as a rule, active = well fitted curve in the direction sought with a large enough effect; inconclusive = small, poorly fitted or top-dose-only effect, or another doubt; inactive = no such curve, though single readings can be large; an effect the other way counts as inactive or inconclusive. % is set by controls: 0 for no effect and ±100 for the full control effect; potency is the fitted concentration of half-maximal effect.

SMILES	TbPYK inhibitor	Sm TGR inh	RE007 growth inh	LmPK inh
CCOC(=O)N1CCC2(CC1)C(C#N)=C(N)Oc1c2c(C)nn1-c1cccc(Cl)c1	-6%	1.1µM*	-3%	-3%
COc1ccccc1C(=O)N(Cc1cccs1)C1CCS(=O)(=O)C1 (stereo not drawn)	-1%	7%	-3%	3%
O=c1[nH]c(=O)n(CCC2=CCCCC2)c(O)c1C=NCCN1CCNCC1	-2%	10µM*	1%	-2%
CCOC(=O)CNC(=O)C(CO)NC(=O)OCc1ccccc1 (stereo not drawn)	4%	-12%	2%	-1%
CC(=O)n1cc([C@H]2C=C(C(=O)N3CCN(Cc4ccc5c(c4)OCO5)CC3)O[C@@H](OCc3ccc(CO)cc3)C2)c2ccccc21	3%	-11%	-1%	4%
O=C(COC(=O)c1cccc(O)c1)Nc1ccc(N2CCOCC2)cc1	-3%	-12%	3%	.
CC(=O)Nc1ccc(NC(=S)NC(=O)/C=C/c2ccco2)cc1	-20%	18µM*	-19%	16%
COCCn1c(C)cc(O)c(C(c2ccccc2)N2CCN(CCO)CC2)c1=O (stereo not drawn)	-8%	3.5µM*	.	.
CCN(Cc1ccc(OC)c(F)c1)C(=O)CCl	0%	11µM*	12%	8%
Oc1ccccc1C1=Nc2nc3ccccc3n2C(c2ccccc2)C1 (stereo not drawn)	0%	10µM*	?	-6%
Oc1[nH]c2ccccc2c1N=NC(=S)N1CCOCC1	?	-19%	9%	22µM*
Cc1ccc(/C=C2/SC(=S)N(C3CCCCC3)C2=O)o1	-6%	45µM*	-4%	6%
CC(C)(C)n1nnnc1C(c1ccccc1)N1CCc2ccccc2C1 (stereo not drawn)	-13%	35µM*	12%	-3%
CCCC(=O)NC(=S)Nc1ccccc1C(=O)OC	-10%	-32%	16%	0%
CCCCn1c(N)c(N(Cc2ccccc2OC)C(=O)CC2OC(=O)c3ccccc32)c(=O)[nH]c1=O (stereo not drawn)	-2%	-2%	2%	.
Cc1[nH]c2ccccc2c1CC#N	-7%	-36%	29%	-1%
O=C(CC1C(=O)NCCN1Cc1cccc(F)c1)NC1CCCCC1 (stereo not drawn)	2%	35µM*	3%	-7%
COC(=O)c1ccc(OCC(O)CN2CCN(C(=O)c3ccco3)CC2)cc1 (stereo not drawn)	2%	-13%	2%	1%
COc1ccccc1C(=O)N(Cc1ccco1)C1CCS(=O)(=O)C1 (stereo not drawn)	-5%	35µM*	2%	3%
CCOC(=O)C1CCN(S(=O)(=O)c2c(Cl)ccc3nonc23)CC1	.	0.89µM*	.	-8%
COc1ccccc1NC1=C(Cl)C(=O)N(c2ccccc2)C1=O	-1%	-6%	.	6%
Cc1ccc(SC[C@H](Cc2ccccc2)N2CCN(C)CCC2=O)cc1	0%	40µM*	-17%	8%
O=C1CC(N2CCN(c3ccccc3)CC2)C(=O)N1c1cccc(Cl)c1 (stereo not drawn)	1%	?	-78%	3%
COc1cccc(C(=O)CCN[C@@H](C)[C@H](O)c2ccccc2)c1	-7%	.	.	.
Cc1ccc(NCCC(=O)c2cccc([N+](=O)[O-])c2)cc1	-15%	0.4µM*	5.6µM*	-6%
SMILES	TbPYK inhibitor	Sm TGR inh	RE007 growth inh	LmPK inh
O=C1NC(c2cccnc2)Nc2sc3c(c21)CCCC3 (stereo not drawn)	-18%	45µM*	-13%	0%
CCc1nc2ccc(C(=O)NCCCN3CCCC3=O)cn2c1N(C)C(=O)COc1ccccc1	-11%	.	-5%	.
CCNc1nc(NCC)nc(N(C)/N=C/c2ccco2)n1	10%	35µM*	-12%	5%
CSc1nnc2c(n1)OC(c1cccc(O)c1Cl)Nc1ccccc1-2 (stereo not drawn)	2%	-13%	.	.
N#Cc1ccc(CSc2nnc(-c3ccccc3)n2Cc2ccco2)cc1	-5%	-1%	3%	0%
CCOC(=O)Cn1c(=O)n(CC2CCCO2)c2nc(-c3c(F)cccc3Cl)nc(C(N)=O)c21 (stereo not drawn)	-2%	1%	.	.
CCOc1ccccc1OCCCC(=O)N1CCN(S(=O)(=O)c2ccc(C)cc2C)CC1	-5%	-3%	6%	.
Cn1c(-c2sccc2OCc2ccc(Cl)cc2Cl)n[nH]c1=S	3.5µM*	1%	18%	?
COc1cc(C2Nc3cccc4cccc(c34)N2)ccc1OC(C)=O	-8%	?	-1%	-2%
O=C1S/C(=C\c2ccc(N3CCOCC3)o2)C(=O)N1Cc1c(F)cccc1Cl	25µM*	2.8µM*	-19%	1%
O=C(Nc1cccc2ncccc12)c1ccc(Br)c([N+](=O)[O-])c1	1%	3%	-16%	2%
COc1cc(N=c2ssnc2Cl)cc(OC)c1	28µM*	79µM*	?	-22%
COc1ccccc1NC(=O)C1CCN(S(=O)(=O)c2ccc3[nH]c4c(c3c2)CCCCC4)CC1	-11%[15.4 µM]	-8%	.	.
Nc1nc(C(=O)N2CCOCC2)nn1C(=O)c1ccc(Cl)cc1	-1%	35µM*	-15%	-8%
Cc1ccc(CNC(=O)CN2C(=O)COc3ccccc32)cc1	5%	5%	.	.
CC(=O)OC(C(=O)NCc1ccco1)c1cccnc1 (stereo not drawn)	-5%	?	0%	2%
CCOc1c(Br)cc(C2CC(=O)Nc3cc4c(cc32)OCO4)cc1OC (stereo not drawn)	-1%	-2%	.	.
COCCNC(=O)Cn1cnc2c(cnn2-c2ccc(C)cc2)c1=O	-13%	89µM*	4%	-7%
Cc1cc(C)c(NC(=O)CSc2nnc(-c3ccncc3)n2Cc2ccco2)c(Cl)c1	-2%	22µM*	7%	0%
COc1ccc(CCN(C)C(=O)COC(=O)/C=C/c2ccc(C)o2)cc1OC	?	16µM*	4%	.
Cc1nc(S(=O)(=O)c2ccc(Cl)cc2Cl)nc2c1CCC2	-3%	25µM*	-11%	5%
COc1ccccc1NC1=C(NC(C)=O)C(=O)c2ccccc2C1=O	?	4µM*	-29%	-24%
CC[n+]1c(/C=C2\C=C(C)CC(C)(C)C2)sc2ccccc21	?	14µM*	-14%	-2%
Cn1c(NCCO)nc2c1c(=O)n(Cc1ccccc1Cl)c(=O)n2C	1%	6%	.	.
C[C@H]1Cc2c(-c3ccccc3)nc3c(c2CO1)CN(C(=O)c1ccco1)CC3	.	.	.	-5%[11.5 µM]
COc1ccc2c(=O)c3c(=O)n(Cc4ccco4)c(-c4cc(OC)c(OC)c(OC)c4)nc3oc2c1	5%	?	-2%	-3%
CCOC(=O)CNC(=O)C(Cc1ccccc1)NC(=O)OCc1ccccc1 (stereo not drawn)	0%	-12%	8%	14µM*
Cc1ccsc1C1NC(=O)c2c(sc3c2CCCC3)N1 (stereo not drawn)	-14%	35µM*	?	-3%
COc1ccc(N(C(=O)Cn2nnc3ccccc32)C(C(=O)NCc2ccccc2)c2ccc(F)cc2)cc1 (stereo not drawn)	1%	-2%	.	.
